Only some compounds are listed: those with a hit (about 8% of all), similar ones and a draw of the others.
HT1080NT lethal: kills 2HG-producing HT-1080-NT fibrosarcoma cells. 360,000 tested, 1.6% active. HT-1080-NT fibrosarcoma viability, CellTiter-Glo ATP luminescence, 48 h. Potency, µM (highest dose often 46.1 µM), inactives show at the highest dose activity, negative = less viability, hits mostly cytotoxic;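 further: NT is the 2HG producing partner of a matched IDH1 knockdown line; 0% = DMSO-treated cells and -100% = media-only wells without cells; nearly all actives have a fitted effect of over 55% in size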
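Read-out is CellTiter-Glo luminescence after 10 minutes at room temperature, following 48 hours' compound treatment of HT-1080-NT cells (750 cells/well, RPMI, 5% FBS, 37 degrees C).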
KB-V1 MDR tox: kills drug-selected multidrug resistant KB-V1 cells. KB-V1 MDR cells viability, CellTiter-Glo, 72 h. 400,000 tested, 3.4% active. Potency, µM (top dose mostly 46.1 µM), usual class: cytotoxic; further: on the % scale 0 is the no-effect control and ±100 the full control effect; nearly all actives have a fitted effect of over 60% in size
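Cytotoxicity via CellTiter-Glo luminescence after 72 h compound exposure at 37 degrees C. Cells: drug-selected KB-V1 line, DMEM phenol-red free plus 10% FBS. Compounds tested at multiple concentrations; normalized data fitted to concentration-effect curves.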
MCF10A rereplic: induces DNA re-replication in MCF 10a normal breast cells | MCF 10A DNA re-replication, Hoechst nuclear intensity, 48 h | Potency, µM (titrated, usually from 46.1 µM), without a hit: at the highest dose activity, positive = re-replication, actives largely listed as activators | 350,000 tested, 2.9% active; further: % of control where 0% means no effect; nearly all actives have a fitted effect of over 50% in size
SW480 rerep: DNA re-replication induction in SW480 cells; SW480 DNA re-replication, Hoechst DNA content imaging, 48 h; Potency, µM (highest dose often 46.1 µM), for the others: top-dose re-replication activation, hits mostly activators; 340,000 tested, 1.8% active; AID 624297; further: % of control where 0% means no effect; nearly all actives have a fitted effect of over 55% in size
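Compounds, transferred as 23 nL by pin tool, were incubated with cells for 48 hr; DNA content per nucleus was then quantified by Hoechst staining and fluorescence plate imaging.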
HT1080 IDH1KD tx: toxicity to HT-1080 IDH1 knockdown cells (counter line). HT-1080 IDH1 knockdown viability, ATP luminescence, 48 h. Potency, µM (series often up to 46.1 µM), for the others: at the top dose activity, negative = toxicity, most hits filed as cytotoxic. 360,000 tested, 2% active. AID 686971;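 further: 0% = DMSO wells and -100% = cell-free medium wells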
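HT-1080-IDH1KD cells (IDH1 knocked down), 750/well in RPMI with 5% FBS, treated with compound 48 h at 37 degrees C. Viability by CellTiter-Glo luminescence, normalised to DMSO and no-cell wells; concentration-response curves classed.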
KB-3-1 cytotox: kills parental KB-3-1 adenocarcinoma cells; 400,000 tested, 1.4% active; Potency, µM (top dose mostly 46.1 µM), most hits filed as cytotoxic; KB-3-1 viability, CellTiter-Glo ATP luminescence, 72 h; further: on the % scale 0 is the no-effect control and ±100 the full control effect; nearly all actives have a fitted effect of over 60% in size
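KB-3-1 parental drug-naive adenocarcinoma cells in DMEM/10% FBS, incubated 72 h at 37 C with pin-transferred compounds across a concentration series. Viability by CellTiter-Glo luminescence; concentration-response curves fitted after normalization.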
* = called active by the depositor; i = inactive; ? = inconclusive; · = no result given; [ ] = another dose, or the depositor's remark. The call rests on the fitted dose curve; in most records, active means well fitted curve in the direction sought with a large enough effect; inconclusive means small, poorly fitted or top-dose-only effect, or another doubt; inactive means no such curve, though single readings can be large; an effect the other way counts as inactive or inconclusive. Potency means the concentration at half of the fitted maximal effect.

SMILES | HT1080NT lethal | KB-V1 MDR tox | MCF10A rereplic | SW480 rerep | HT1080 IDH1KD tx | KB-3-1 cytotox
O=C(/C=C1\C(=O)Nc2ccccc21)/C=C1\C(=O)Nc2ccccc21 | ? | i | ? | ? | ? | ?
Cc1ccc(C(C(=O)NC2CCCC2)N(C(=O)Cc2cccs2)c2ccc3c(c2)OCCO3)cc1 (stereo not given) | -7.1% | 20.6µM* | 4.2% | ? | -12.8% | i
NC(=O)CCCn1c(C(=O)c2cc(Cl)c(N)c(Cl)c2)c2ccc([N+](=O)[O-])cc2[n+]1[O-] | -23.2% | i | 16.4µM* | 20.6µM* | ? | ?
COc1ccc(-c2noc(CSc3nnc(Cc4ccccc4)n3-c3ccc(Cl)cc3)n2)cc1 | ? | 11.6µM* | ? | 18.7% | ? | i
CC(NCc1cccc(OCc2ccccc2)c1)C(O)c1ccccc1 (stereo not given) | 0.7% | i | 9.2% | ? | 4.1% | i
COc1cccc(-c2nnc3n2N=C(c2cccc(Br)c2)CS3)c1 | -3.6% | ? | -2.2% | -11.1% | 10.5% | i
Cc1ccc(S(=O)(=O)N2CCN(C(=O)c3c(C)nn(-c4ccccc4)c3Cl)CC2)cc1 | -1.4% | 10.3µM* | ? | ? | 20.0% | i
CC1(C)Cc2c(sc(NC(=O)c3ccc4ncsc4c3)c2C(N)=O)C(C)(C)N1 | 23.1µM* | ? | ? | ? | 23.1µM* | ?
COc1ccc2cc3cc(C(=O)Nc4ccccc4N4CCN(C)CC4)oc3nc2c1 | 1.7% | 11.6µM* | ? | ? | 7.3% | ?
O=S(=O)(c1ccc(N2CCN(S(=O)(=O)c3ccc4c(c3)OCCO4)CC2)nc1)N1CCCC1 | -11.6% | 8.2µM* | 17.7% | 0.3% | -14.3% | ?
C/C(CC(=O)NCc1ccco1)=N\NC(=O)COc1ccc(Cl)cc1Cl | 20.6µM* | ? | ? | 10.1% | ? | ?
COc1ccc(/C=C/C(=O)c2ccccc2)c(OC)c1 | ? | ? | -1.2% | ? | ? | i
COc1ccccc1C(CNC(=O)C1CC(=O)N(Cc2ccccc2)C1)N1CCCC1 (stereo not given) | -1.2% | i | -4.1% | -9.1% | -2.4% | i
CCCCNC(=O)/C=C/c1ccc(S(=O)(=O)Nc2ccc(OC)cc2)cc1 | -18.1% | i | 13.7% | 26.4% | -20.1% | i
CCC(C)NC(=O)CSc1ccc(Cl)cc1 (stereo not given) | -1.7% | i | -2.9% | -1.6%[9.22 µM] | -2.2% | i
C/C(=N\NC(=O)c1ccccc1)c1ccc(NC(=O)c2cccs2)cc1 | -0.7% | i | 17.1% | 1.46µM* | -1.6% | i
Cc1ccc(C)c2c(C)ccnc12 | · | i | · | · | · | i
CNc1c(Br)cc(C=O)cc1Br | · | i | · | · | · | i
CCN(CC)S(=O)(=O)c1csc(C(=O)NCc2ccccc2)c1 | -3.3% | 20.6µM* | -0.3% | -0.8% | -1.4% | i
COc1ccccc1/C=C/c1nc(S(=O)(=O)c2ccccc2)c(N2CCC(C(N)=O)CC2)o1 | 1.5% | i | ? | 18.4µM* | -7.1% | i
CC(C)(C)NC(=O)COC(=O)/C=C/c1ccc(F)cc1 | 15.7% | i | 0.3% | -1.2% | 15.1% | i
O=C(N/N=C/c1ccc([N+](=O)[O-])o1)c1ccc(O)cc1 | 5.8µM* | ? | ? | ? | 6.51µM* | ?
Cc1cccc(-n2ncc3c(NCc4ccc5c(c4)OCO5)ncnc32)c1 | 8.5% | i | -2.0% | -28.5% | 10.3% | i
Cc1ccccc1Cn1cc(NC(=O)c2noc3c2CC(C(C)(C)C)CC3)cn1 (stereo not given) | ? | 18.4µM* | ? | ? | ? | i
CCCCOc1ccc(NC2=NC3(CCCC3)N=C(N)N2)cc1 | ? | i | ? | 1.5% | ? | 7.31µM*
SMILES | HT1080NT lethal | KB-V1 MDR tox | MCF10A rereplic | SW480 rerep | HT1080 IDH1KD tx | KB-3-1 cytotox
COC(=O)c1sccc1S(=O)(=O)N1CCN(c2ccccc2)CC1 | · | i | · | · | · | i
CN(CC(=O)NCc1ccccc1)CC(=O)Nc1ccc(Cl)c(C(F)(F)F)c1 | -13.5% | ? | ? | ? | -5.1% | i
ClC(Cl)(Cl)C1=NCc2nnn(Cc3ccccc3)c2N1 | 0.8% | i | · | · | 15.1% | i
Cc1cc(/C=C(/C#N)c2nc3ccccc3[nH]2)c(C)n1-c1cccc([N+](=O)[O-])c1 | -12.9% | ? | 2.9% | 4.8% | -11.0% | ?
COc1cc2c(cc1NC(=O)COC(=O)[C@@H](NC(=O)c1ccccc1)C(C)C)oc1ccccc12 | -13.7% | 9.2µM* | 18.8% | -0.5% | -3.5% | i
CCc1ccc(NC(=O)CSc2nnc(-c3ccc(N)cc3)n2C)cc1 | · | i | · | · | · | i
O=C(Nc1ccccc1N1CCOCC1)C1=NN(c2ccccc2)C(=O)CC1 | ? | ? | ? | ? | -20.6% | ?
C/C(=N\NC(=O)CNC(=O)c1cccs1)c1ccc(Cl)c(Cl)c1 | ? | i | ? | 3.66µM* | ? | i
O=C(C1=C[C@H](c2csc3ccccc23)C[C@H](OCc2ccc(CO)cc2)O1)N1CCCCCCC1 | -22.4% | i | 23.1µM* | 1.4% | -22.3% | i
COc1ccc(NC(=O)c2cc3c(s2)CCC(C)C3)cc1S(=O)(=O)N1CCOCC1 (stereo not given) | -13.6% | 3.66µM* | ? | · | -25.7% | i
CCC(C(=O)N1CCN(c2cc(Cl)ccc2C)CC1)n1nc(C)n2c(cc3occc32)c1=O (stereo not given) | · | 10.3µM* | · | · | · | 10.3µM*
CC(=O)Nc1ccc(C(=O)CSc2cc(C)c3cccc(C)c3n2)cc1 | -1.5% | 13µM* | ? | ? | -0.9% | ?
CCOc1ccc(C2CC(=O)c3c([nH]c(C(=O)OCC4CCCCC4)c3C)C2)cc1 (stereo not given) | · | i | · | · | · | i
CCNC(=O)OCCC12CC3CC(CC(C3)C1)C2 | 9.8% | i | -5.6% | -2.3% | 12.0% | i
COc1ccc(-c2cc3c(=O)n(CC(=O)Nc4ccc(Br)c(C)c4)ccn3n2)cc1OC | · | i | · | · | · | i
NC(=O)CN1CCN(c2cccc(Cl)c2)CC1 | 3.6% | i | -10.3% | -5.9% | 1.4% | i
O=C(O)C(c1ccccc1)C1CCCCC1O (stereo not given) | 23.7% | i | -0.1% | -4.3% | 6.6% | i
O=C(N/N=C/c1ccccc1OC(=O)c1ccc2c(c1)OCO2)c1ccccc1 | -2.2% | i | 20.6µM* | ? | -19.5% | i

Screens from PubChem BioAssay.
